# Screening results: PubChem BioAssay, National Center for Advancing Translational Sciences (NCATS)
# This is a sample that favours compounds with a hit; in the whole collection about 20% have one here.
# HCMV antiviral = human cytomegalovirus inhibition; HFF cells, HCMV-luciferase reporter, 72 h; hits give low values; activity change, negative = inhibition, % at 57.5 µM; actives 4.5% (n = 410,000); AID 1259415; in the data active means activity change below about -60%; inconclusive means no clear call, values can overlap the other calls; inactive means above about -39%
#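 Two-dose cell screen: HFF monolayers treated with compounds and infected with luciferase-expressing HCMV at 1 PFU/cell, 72 h at 37C, then lysed for luciferase measurement.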
# Pf growth 48h = inhibits P. falciparum growth in the first generation, 48 h; P. falciparum luciferase growth in erythrocytes, 48 h; actives 5.9% (n = 310,000); AID 504832; Potency, µM (series often up to 28.7 µM), actives largely listed as inhibitors
#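 Luciferase-expressing P. falciparum in infected erythrocytes (2% hematocrit, 0.1% parasitemia final) in RPMI 1640/0.5% Albumax were exposed to compound for 48 hours at 37 C, 5% CO2; growth read as luminescence.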
# Pf growth 96h = P. falciparum growth inhibition at 96 hour, primary screen for plastid delayed-death inhibitors; P. falciparum luciferase reporter growth, 96 h; actives 6.9% (n = 320,000); AID 504834; Potency, µM (series often up to 28.7 µM), usual class: inhibitors
#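 P. falciparum expressing integrated firefly luciferase, in erythrocytes at 2% hematocrit, 0.05% parasitemia, incubated with compounds 96 h at 37 C, 5% CO2. Growth inhibition read as loss of luminescence; two-generation exposure targets delayed-death apicoplast inhibitors.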
# Shiga inhibitor = inhibitors of Shiga toxin in Vero cells. Vero cells, Shiga toxin protein synthesis inhibition reporter. inhibition, % at 38.7 µM. actives 9.2% (n = 290,000); in the data active means inhibition mostly above about 28%, no sharp cut-off; inactive means mostly below about 43%
# Cycloheximide cs = affects cycloheximide protein synthesis inhibition readout, counter-screen; cell reporter, cycloheximide protein synthesis inhibition counterscreen; max response, %; actives 12% (n = 300,000); in the data active means max response mostly above about 13%, no sharp cut-off; inactive means mostly below about 14%; further: read at 38.3 µM for the half of the compounds with a filed dose
# Hits are given with their value; - = inactive; ? = inconclusive; . = not tested or not shown; + = active, no number; ! = not active in a repeat; [ ] = dose if it differs, or a comment. Unless noted, the call rests on the fitted dose curve; in most records, active means well fitted inhibition curve with a large enough effect; inconclusive means small, poorly fitted or top-dose-only effect, or another doubt; inactive means no such curve, though single readings can be large or run the other way.
SMILES,HCMV antiviral,Pf growth 48h,Pf growth 96h,Shiga inhibitor,Cycloheximide cs
O=C(Nc1nnc([C@H]2C[C@H](O)[C@@H](CO)O2)s1)Nc1cccc2c1CCCC2,-,.,.,.,.
Fc1ccc(OCc2nc(-c3cccs3)no2)cc1,-,-,-,110,41
Cc1nc2c(ccc3nc(NC(=O)c4ccc(S(=O)(=O)N(C)C)cc4)sc32)s1,-,-,?,-,-
CC1CCCCC1NC(=O)CCCn1c(=S)[nH]c2ccsc2c1=O (centres undefined),-,-,-,-,-
O=C(Nc1ccc(NC(=O)c2ccc([N+](=O)[O-])o2)cc1Cl)c1ccco1,-73.3,11.7µM,-,-,-
CNc1ncnc2c1ncn2[C@H]1CN(CCOC)C[C@@H](CO)O1,-,.,.,.,.
O=C1CCCC(O)=C1N=Nc1ccc2c(c1)OCO2,-,-,-,47.5,76.3
COC(=O)CC1(C(=O)OC)Oc2ccc(Br)cc2C(=O)N1c1cc(Cl)c(Cl)cc1Cl (centres undefined),-,?,?,-,-
O=C(CSc1ccc(-c2ccco2)nn1)NC1CCCCC1,-,-,-,-,-
CCC(=O)N1COC[C@@H]1Cc1ccccc1,-,-,-,-,-
CCc1cc(C(=O)N2CCCC(CNC(=O)c3ccc(-c4ccccc4)cc3)C2)no1 (centres undefined),-,-,?,-,14
CCCc1cc(O)c2c(C)cc(=O)oc2c1,-,?,12µM,-,-
CC(C(=O)Nc1ccccn1)(c1ccccc1)c1ccccc1,?,?,?,-,-
Cc1cccc(OCc2nc(-c3cccnc3)no2)c1,-,-,-,+,15
Cc1ccc(NC(=O)CCc2c(C)nn(-c3ccc(N4CCCCC4)nn3)c2C)cc1C,-,-,-,69.7,43.2
COc1ccc(N/C=C\C(=O)c2ccc3ccccc3c2)cc1,-,-,-,-,29
COc1ccccc1-n1cnc2cc(NCc3ccco3)ccc21,?,?,-[5.75 µM],-,-
Cc1cc(NC(=O)C(C)C)ncc1NC(=O)CCc1ccccc1,-,-,-,-,-
COc1cc(CNC(=O)c2cccc(COc3ccc(Cl)cc3)c2)cc(OC)c1,-,-,-,112.6,51.6
CN1CCN(c2ccc(Cl)cc2NC(=O)/C=C/c2ccc(F)cc2)CC1,-,-,?,-,-
O=C(CSCC(=O)N1CCCCC1)Nc1nc(-c2cccs2)cs1,-,.,-,-,20
CCC(Cn1nnc2ccccc2c1=O)NC(=O)Nc1cc(OC)cc(OC)c1 (centres undefined),-,.,.,.,.
COc1ccc(-c2sc(Nc3ccc(F)c(F)c3F)nc2CCC(=O)NN)cc1,-,?,?,100,42
Cn1cccc1-c1cc(C(=O)N/N=C/c2ccccc2Cl)[nH]n1,-,-,-,79.5,20.4
O=C(NCc1cccnc1)C(=O)Nc1nc2ccccc2s1,-,-,-,93,39
SMILES,HCMV antiviral,Pf growth 48h,Pf growth 96h,Shiga inhibitor,Cycloheximide cs
COc1cc(NC(=O)CCc2c(C)nn(-c3ccc(N4CCOCC4)nn3)c2C)cc(OC)c1OC,-,?,-,-,-
COc1ccc(-c2noc(-c3ccc(N4CCN(c5ccc(OC)cc5)CC4)c([N+](=O)[O-])c3)n2)cc1,-,.,.,.,.
CCN(CC)S(=O)(=O)c1ccc(C(=O)Nc2cc(C)cc(C)c2)cc1,-,?,?,-,-
CCC(CNC(=O)c1c(C)nn(-c2ccccc2)c1Cl)c1ccccc1 (centres undefined),-,?,?,-,-
COc1ccc(NC(=O)N2c3ccccc3C(C)=CC2(C)C)cc1,?,-[5.75 µM],-[5.75 µM],38,20
Cc1ccc(-c2cc(-c3ccccc3[N+](=O)[O-])[nH]n2)c(O)c1,-,-,-,75,31
CCCN1C/C(=C/c2cccc([N+](=O)[O-])c2)C(=O)/C(=C/c2cccc([N+](=O)[O-])c2)C1,-105,15µM,?,-,-
FC(F)(F)c1nnc2c(Sc3ccccc3)nc3ccc(Cl)cc3n12,-103,?,?,-,-
CC(C)Cc1nc2oc3c(N4CCN(CCO)CC4)ncnc3c2c2c1CCCC2,-,?,?,-,-
O=C(CSc1nnc(COc2ccccc2F)n1-c1ccccc1)NCc1ccco1,-,?,.,53.2,19.4
CC(=O)Nc1ccc(S(=O)(=O)NCC2(N3CCOCC3)CCCCC2)cc1,-,-,-,.,.
N/C(=N\OC(=O)c1ccc2ccccc2c1)c1ccccc1Cl,-,?,-,176,51
CCc1nnc(SCC(=O)NC2CC2)n1CC,-,-,-,-,-
Cc1ccc(N2CC(C(=O)N3CCCCC3)CC2=O)cc1C (centres undefined),-61,-,-,-,-
O=C(N/N=C/c1cc(Br)c(Br)o1)c1ccc2c(c1)OCCO2,-,-,-,60,28
COc1ccc(-n2cc(CNCc3cnc4ccccn34)c(-c3cccc(F)c3)n2)cc1,-,?,-,-,-
CC1CN(C(=O)c2cccc(S(=O)(=O)NCc3ccccc3)c2)CC(C)O1 (centres undefined),-,-,-,.,.
CCCN(CCC)C(=O)CSc1nc2sc3c(c2c(=O)n1-c1ccccc1)CCN(C(C)=O)C3,-,.,.,.,.
S=C(NCc1ccccc1)N1CCn2cccc2C1c1cccnc1 (centres undefined),-71.5,4.65µM,4.65µM,-,-
CC(C)(C)C(=O)c1cn(CC(=O)NCc2ccco2)c2ccccc12,-,-,-,96,36
OC(c1ccc(F)cc1)c1nc(-c2ccccc2)cs1 (centres undefined),-,.,.,.,.
CCOC(=O)C1CCN(Cc2ccc(OCc3ccccc3)c(OC)c2)CC1,.,-,?,-,-
O=C(NN=C(Cc1ccccc1)Cc1ccccc1)c1ccccc1O,-,-,?,-,-
Nc1nnc(-c2ccc(Cl)c(Cl)c2)s1,-,-,-,-,25
CC(C)(C)c1ccc(Cn2nnc3c(=O)[nH]c(C4CCN(C(=O)c5ccco5)CC4)nc32)cc1,-,6.6µM,-,-,-
SMILES,HCMV antiviral,Pf growth 48h,Pf growth 96h,Shiga inhibitor,Cycloheximide cs
COc1ccccc1NC(=O)C1=C(C)Nc2ncnn2C1c1ccccn1 (centres undefined),-,.,.,.,.
O=C(Nc1cc(S(=O)(=O)N2CCCCCC2)ccc1OCC(F)(F)F)C1CCC1,-,-,-,-,-
CC(=O)/C(=N\Nc1ccc(Cl)cc1Cl)Sc1nnc(-c2ccccc2)n1-c1ccccc1,-,-,-,-,-
CN1C2CCC1CC(OC(c1ccccc1)c1ccccc1)C2 (centres undefined),-,12µM,9.5µM!,-,-
Fc1ccccc1CN1CCCN(C(=S)Nc2cccc(Cl)c2)C1,-,9.3µM,-,-,-
CCCCN(C)C/C(O)=C(\C#N)c1nc(-c2ccccc2)cs1,-,.,-,33.1,-
COc1ccc(-n2ncc3c2ncn2nc(COc4ccc(Cl)cc4)nc32)cc1,-,.,.,.,.
O=C(O)c1ccc(NC(=O)c2ccc(Cl)c(S(=O)(=O)N3CCCCCC3)c2)cc1,-,.,.,.,.
COc1cccc(CNC(=O)c2cccc(Br)c2)c1,-,?,-,-,-
Nc1nc(CSC(=S)N2CCOCC2)nc(Nc2ccccc2)n1,-,-,-,94,54
CCc1ccc(NC(=O)c2cc3c(C)nc4ccccc4c3o2)cc1,-,?,?,-,-
Cc1c(-c2ccccc2)c(=O)oc2c(CN3CCOCC3)c(O)ccc12,-,.,.,.,.
COC(=O)C(C)N1C(=O)S/C(=C\c2ccc(-c3ccc(C(=O)O)cc3C)o2)C1=O (centres undefined),-,-,-,88.9,43.6
